From article PMC5700166
Substitutions are numbered along the chain they refer to.

Key:
Assay in all cases: protein-binding microarray (PBM); PBM: ~300 nM protein, 6 mM HEPES pH 7.8, 80 mM KCl, 0.5 mM EDTA, 0.5 mM EGTA, 6% glycerol, 35 ng/ul poly-dIdC, 1% milk, 1 h, room temperature; Ap Aiptasia and Nv Nematostella (sea anemones) / Co Capsaspora / Aq Amphimedon (sponge) / Dm Drosophila / Hu human; RHD is the Rel homology domain; high values mean tight binding
Settings in all cases: dsDNA, one strand shown
GST-Ap-NF-kB RHD = target: T1, GST-Ap-NF-kB RHD (Exaiptasia pallida (Aiptasia), UniProt A0A913YAJ5 2-422)
T1 sequence: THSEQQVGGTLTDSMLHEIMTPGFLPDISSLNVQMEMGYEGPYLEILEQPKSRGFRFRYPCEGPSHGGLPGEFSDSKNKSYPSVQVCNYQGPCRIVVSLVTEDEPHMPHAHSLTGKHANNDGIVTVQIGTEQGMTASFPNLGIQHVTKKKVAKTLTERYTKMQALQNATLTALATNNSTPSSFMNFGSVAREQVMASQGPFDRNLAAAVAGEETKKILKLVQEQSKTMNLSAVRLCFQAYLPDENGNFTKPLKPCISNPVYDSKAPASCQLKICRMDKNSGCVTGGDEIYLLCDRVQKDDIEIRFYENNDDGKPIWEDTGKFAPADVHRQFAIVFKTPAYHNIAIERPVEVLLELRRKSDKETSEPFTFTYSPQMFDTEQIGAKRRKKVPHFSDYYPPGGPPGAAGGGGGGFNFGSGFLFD

[1] = target: T2, GST-Nv-NF-kB (Cys allele) (Nematostella vectensis, UniProt E5G601 2-411)
T2 sequence: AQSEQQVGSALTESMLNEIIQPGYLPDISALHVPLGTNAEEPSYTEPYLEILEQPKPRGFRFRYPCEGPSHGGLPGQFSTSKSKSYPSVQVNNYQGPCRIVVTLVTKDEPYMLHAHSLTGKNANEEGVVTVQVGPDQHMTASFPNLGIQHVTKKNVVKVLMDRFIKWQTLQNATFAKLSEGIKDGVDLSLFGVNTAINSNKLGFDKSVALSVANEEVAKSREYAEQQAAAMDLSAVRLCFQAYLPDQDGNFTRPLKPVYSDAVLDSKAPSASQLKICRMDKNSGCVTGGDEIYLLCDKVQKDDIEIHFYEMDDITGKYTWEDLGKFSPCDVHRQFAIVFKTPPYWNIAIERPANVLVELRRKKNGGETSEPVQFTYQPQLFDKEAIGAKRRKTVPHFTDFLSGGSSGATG

[2] = target: T3, GST-Nv-NF-kB (Ser allele) (Nematostella vectensis, UniProt A7UNT2 2-411)
T3 sequence: T2 sequence with Q21R, C66S, S207N, E215Q, V217A, E225K, A268E, D399E

GST-Co-NF-kB = target: T4, GST-Co-NF-kB (Capsaspora owczarzaki, UniProt F1ARL5 200-546)
T4 sequence: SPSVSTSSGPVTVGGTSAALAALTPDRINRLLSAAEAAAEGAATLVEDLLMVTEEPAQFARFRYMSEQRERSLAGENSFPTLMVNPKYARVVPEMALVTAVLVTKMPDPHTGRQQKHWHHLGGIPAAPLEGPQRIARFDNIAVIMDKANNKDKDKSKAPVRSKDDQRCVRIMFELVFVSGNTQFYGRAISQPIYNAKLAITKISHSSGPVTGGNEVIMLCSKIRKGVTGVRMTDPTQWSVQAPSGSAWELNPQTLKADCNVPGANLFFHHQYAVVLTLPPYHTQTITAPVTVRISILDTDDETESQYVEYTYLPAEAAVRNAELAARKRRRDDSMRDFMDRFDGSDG

GST-Dm-Relish = target: T5, GST-Dm-Relish (Drosophila melanogaster, UniProt Q94527 99-473)
T5 sequence: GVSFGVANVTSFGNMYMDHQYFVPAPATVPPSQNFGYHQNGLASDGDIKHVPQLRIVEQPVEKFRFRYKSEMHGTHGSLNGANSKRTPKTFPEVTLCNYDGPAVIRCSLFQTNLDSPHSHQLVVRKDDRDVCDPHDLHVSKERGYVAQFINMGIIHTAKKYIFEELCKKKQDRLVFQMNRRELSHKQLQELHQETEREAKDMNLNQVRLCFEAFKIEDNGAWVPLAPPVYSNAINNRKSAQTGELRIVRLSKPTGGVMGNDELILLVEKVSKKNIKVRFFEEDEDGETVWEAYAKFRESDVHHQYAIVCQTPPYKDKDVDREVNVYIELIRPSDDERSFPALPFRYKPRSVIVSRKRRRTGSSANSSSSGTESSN

GST-Aq-NF-kB = target: T6, GST-Aq-NF-kB (Amphimedon queenslandica, UniProt A9Y5G7 2-389)
T6 sequence: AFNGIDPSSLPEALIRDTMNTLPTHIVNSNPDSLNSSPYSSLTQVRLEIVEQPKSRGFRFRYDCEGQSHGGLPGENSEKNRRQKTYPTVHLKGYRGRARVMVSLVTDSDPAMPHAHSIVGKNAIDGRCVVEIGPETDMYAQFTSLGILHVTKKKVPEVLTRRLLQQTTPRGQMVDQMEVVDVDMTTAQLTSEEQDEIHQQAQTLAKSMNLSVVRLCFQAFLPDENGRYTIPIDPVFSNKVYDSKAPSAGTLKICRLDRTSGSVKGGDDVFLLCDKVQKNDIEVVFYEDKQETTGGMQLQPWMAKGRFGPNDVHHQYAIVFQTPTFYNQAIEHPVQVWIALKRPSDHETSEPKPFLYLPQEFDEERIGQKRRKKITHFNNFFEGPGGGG

GST-Hu-p50 = GST-Hu-p50 (Homo sapiens, UniProt P19838 7-356)
Sequence of GST-Hu-p50 (P19838 7-356): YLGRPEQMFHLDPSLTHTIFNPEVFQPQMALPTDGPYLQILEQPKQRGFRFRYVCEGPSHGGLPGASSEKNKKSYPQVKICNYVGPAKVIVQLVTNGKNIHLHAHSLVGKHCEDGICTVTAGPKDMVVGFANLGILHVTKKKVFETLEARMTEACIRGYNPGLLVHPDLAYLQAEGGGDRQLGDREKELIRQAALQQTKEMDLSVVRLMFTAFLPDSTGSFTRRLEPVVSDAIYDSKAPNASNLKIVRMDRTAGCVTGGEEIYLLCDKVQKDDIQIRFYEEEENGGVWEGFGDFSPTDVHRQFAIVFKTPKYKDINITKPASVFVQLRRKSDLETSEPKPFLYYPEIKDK

| Sequence | binding signal (GST-Ap-NF-kB RHD) [z-score] | binding signal [1] [z-score] | binding signal [2] [z-score] | binding signal (GST-Co-NF-kB) [z-score] | binding signal (GST-Dm-Relish) [z-score] | binding signal (GST-Aq-NF-kB) [z-score] | binding signal (GST-Hu-p50) [z-score] |
| --- | --- | --- | --- | --- | --- | --- | --- |
| CCGATTAACATCAAAATCTCCCCTGATGTTAATCGGGTCTTGATTCGCTTGACGCTGCTG | 8.53 | 7.57 | 8.79 | 7.3 | 4.44 | 6.41 | 5.85 |
| CCGATTAACATCAGGGGTTTCTATGATGTTAATCGGGTCTTGATTCGCTTGACGCTGCTG | 5.36 | 4.73 | 4.67 | 1.76 | 5.29 | 4.5 | 5.3 |
| CCGATTAACATCAGAAAGTCCCCTGATGTTAATCGGGTCTTGATTCGCTTGACGCTGCTG | 8.98 | 9.38 | 8.58 | 3.84 | 9.11 | 7.8 | 7.42 |
| CCGATTAACATCAGGGGAGGGACTGATGTTAATCGGGTCTTGATTCGCTTGACGCTGCTG | 4.36 | 4.69 | 4.55 | 2.92 | 3.83 | 5.21 | 3.82 |
| CCGATTAACATCAAATCTCCCCCTGATGTTAATCGGGTCTTGATTCGCTTGACGCTGCTG | 8.37 | 6.08 | 9.76 | 10.1 | 4.14 | 6.11 | 7.19 |
| CCGATTAACATCAGGGAATCTACTGATGTTAATCGGGTCTTGATTCGCTTGACGCTGCTG | 2.43 | 3.44 | 3.68 | 1.94 | 4.76 | 4.82 | 2.96 |
| CCGATTAACATCAAGGGGACTTCTGATGTTAATCGGGTCTTGATTCGCTTGACGCTGCTG | 7.92 | 7.59 | 7.54 | 2.41 | 7.45 | 6.14 | 6.74 |
| CCGATTAACATCACGGATTCCCCTGATGTTAATCGGGTCTTGATTCGCTTGACGCTGCTG | 8.74 | 9.07 | 9.24 | 6.61 | 8.89 | 6.68 | 6.26 |
| CCGATTAACATCAGGGAAACATATGATGTTAATCGGGTCTTGATTCGCTTGACGCTGCTG | 2.23 | 3.74 | 4.15 | 5.27 | 1.07 | 4.73 | 1.78 |
| CCGATTAACATCAATATAACCCCTGATGTTAATCGGGTCTTGATTCGCTTGACGCTGCTG | 3.99 | 2.48 | 2.08 | 2.11 | 2.05 | 2.37 | 2.73 |
| CCGATTAACATCACCCCTTCCCCTGATGTTAATCGGGTCTTGATTCGCTTGACGCTGCTG | 4.7 | 3.88 | 4.86 | 5.6 | 2.5 | 3.85 | 3.3 |
| CCGATTAACATCAAACTTCCCCATGATGTTAATCGGGTCTTGATTCGCTTGACGCTGCTG | 6.34 | 7.12 | 7.9 | 7.04 | 5.5 | 6.28 | 5.87 |
